NTR1 agonist – NTR1 (human) agonism | P30989 | NTR1-U2OS beta-arrestin-GFP spot imaging, agonist mode | activation, % at 20 µM | hit rate 0.17% among 330,000 | AID 493036;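 active means activation at or above 40% of the spot to cytoplasm intensity ratio, with at least 20 cells analyzed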;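 further: 0% = DMSO without peptide and 100% = 100 nM NTR1 peptide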
Target sequence (P30989 whole entry, looked up): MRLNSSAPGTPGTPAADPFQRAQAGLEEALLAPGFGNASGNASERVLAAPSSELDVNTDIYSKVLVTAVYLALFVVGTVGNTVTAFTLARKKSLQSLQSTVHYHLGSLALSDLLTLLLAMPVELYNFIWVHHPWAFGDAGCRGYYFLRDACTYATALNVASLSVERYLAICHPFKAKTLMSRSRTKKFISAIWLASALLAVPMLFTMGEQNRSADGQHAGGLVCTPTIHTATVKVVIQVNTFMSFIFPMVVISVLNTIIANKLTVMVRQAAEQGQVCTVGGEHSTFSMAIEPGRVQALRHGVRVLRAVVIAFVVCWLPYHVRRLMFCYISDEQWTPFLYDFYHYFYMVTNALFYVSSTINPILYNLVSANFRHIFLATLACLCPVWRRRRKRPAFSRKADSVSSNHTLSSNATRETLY
HIF activator – HIF pathway transcriptional activation | U2OS HRE-luciferase reporter, luminescence; normalized: DMSO 0%, desferrioxamine 100% | activation, % at 7.5 µM (by protocol) | hit rate 0.32% among 300,000 | AID 1910;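 active means mean activation of at least 10% of the iron chelator positive control signal, with at least half of replicates also reaching 10%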
Platelet DG rel – platelet dense granule release activity; human platelet-rich plasma, SFLLRN dense granule ATP release, luminescence; AID 1663; hit rate 0.22% among 300,000; inhibition, %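 (compounds screened at 7.5 µM in platelet-rich plasma)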;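 active means mean replicate score, as percent of positive control, at or above 50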
Numbers without * were called inactive; · = no result shown. A selection: hits, their analogues and other compounds. The true share with any hit is near 0.63%.

SMILES | NTR1 agonist | HIF activator | Platelet DG rel
CC1Cc2ccccc2N1CC(=O)NC(=O)NC1CCCCC1 (stereo not given) | 0.9 | 0.0 | -6.5
O=C(NC(=S)Nc1cccc(Cl)c1N1CCCCC1)c1ccco1 | 10.5 | 1.2 | 6.7
CC(=O)NC12CC3CC(C1)CC(C(=O)OCC(=O)c1cc(C)n(C)c1C)(C3)C2 | 0.0 | · | ·
CCOc1ccc2nc(SC3CC(=O)N(c4ccc(C)cc4)C3=O)sc2c1 (stereo not given) | 4.3 | 0.2 | 10.6
Cc1ccc(N)c([N+](=O)[O-])c1 | -1.5 | · | ·
CCN(CC)CCCNC(=O)C1c2ccccc2C(=O)N(C)C1c1ccc(OC)cc1 (stereo not given) | -1.2 | 795.0* | 8.9
O=C(N/N=C/c1cccc([N+](=O)[O-])c1)c1cc(-c2ccc3c4c(cccc24)CC3)n[nH]1 | -0.6 | 0.4 | 6.6
C=CCN1C(=O)c2ccccc2Sc2ccc(C(=O)N3CCN(C)CC3)cc21 | 0.8 | 10.1* | 0.8
c1ccc(-c2onc3c2CCCC3)cc1 | -3.9 | -0.1 | -2.9
CCOC(=O)c1cnc(-n2nc(C)cc2C)nc1NNc1nc(C)cc(C)n1 | -0.6 | -0.4 | -9.1
Cc1nnc(SCC(=O)NC2CC2)n1-c1ccccc1 | 0.4 | -0.2 | 1.8
CCCC(=O)N1CCN(c2ccc(NC(=O)c3cc4ccccc4o3)cc2Cl)CC1 | 45.2* | 0.3 | 2.6
Cc1nonc1C(=O)N/N=C/c1ccc(O)cc1O | 0.3 | 5.6 | 95.8*
Cc1ccc(NC(=O)c2cc(S(=O)(=O)N3CCc4ccccc43)cn2C)cc1 | 9.6 | -0.7 | -0.3
CCCCn1c(N)c(N(Cc2ccccc2OC)C(=O)C(C)Oc2ccc(Cl)cc2)c(=O)[nH]c1=O (stereo not given) | -0.9 | -0.1 | 52.6*
O=C(Cn1cnc2ccccc21)Nc1cc(C(F)(F)F)ccc1N1CCOCC1 | -2.7 | -0.7 | -4.6
COC(=O)CNC(=O)COC(=O)c1cc(SC)ccc1Cl | 1.8 | -0.4 | -31.4
COc1cc(CCC(=O)OCc2nnc(-c3ccccc3)o2)cc(OC)c1OC | 0.0 | -15.9 | 0.5
O=C(Cn1cnc([N+](=O)[O-])n1)N/N=C/c1cc(Cl)ccc1O | 1.0 | 15.2* | -4.5
COc1cccc(OCc2cc(/C=N/Nc3ccc(C(=O)O)cc3)ccc2OC)c1 | 1.2 | -0.4 | 65.2*
CCOC(=O)c1cc(-c2ccccc2)sc1NC(=O)CSc1nnc(N)s1 | 16.9 | -0.1 | -28.1
COC(CNC(=S)Nc1ccc([N+](=O)[O-])cc1)OC | -2.2 | 1.1 | -3.8
CCC(CO)Oc1cc(NCc2ccccc2)c2ncn(C(C)C)c2c1 (stereo not given) | -0.5 | · | ·
CC[C@H](C)[C@@H](C(=O)NCCCCCCCCCCC(=O)N1CCN(C(=O)OC(C)(C)C)CC1)n1cc(CCCCN=C(NC(=O)OC(C)(C)C)NC(=O)OC(C)(C)C)nn1 | 62.8* | · | ·
COc1ccc(NC(=O)C2CCCN(CCCc3ccccc3)C2)cc1OCC(C)C (stereo not given) | 7.5 | -1.9 | 10.1
SMILES | NTR1 agonist | HIF activator | Platelet DG rel
COc1cc2c(cc1OC)-c1cc(Nc3ccccc3Br)nc(=O)n1CC2 | 0.0 | 3.1 | 93.6*
Cc1ccc(/C=N/n2c(=O)c(C(C)(C)C)nn3cnnc23)cc1 | -1.4 | 0.6 | -0.2
Cc1ccccc1CN1C(=O)CSc2ccc(C(=O)N3CCOCC3)cc21 | 0.4 | 22.5* | -10.0
CSCCC1COC(c2cccs2)=N1 (stereo not given) | 2.2 | 0.3 | 13.6
COc1cccc(C(=O)Oc2ccc(/C=N/Nc3ccc(C(=O)O)cc3)cc2OC)c1 | 0.1 | -8.6 | 0.2
COc1ccc(-c2nnnn2-c2ccc(F)cc2F)cc1 | 0.9 | -0.2 | -0.2
COC(=O)C1=C(C)N(Cc2ccccc2)C(=NCC(C)C)N[C@H]1c1cccc(C(F)(F)F)c1 | 21.8 | · | ·
C=CCN1C(=O)c2ccccc2Sc2ccc(C(=O)NC(C)C)cc21 | 0.6 | 0.0 | 1.6
O=C(CCNC(=O)c1ccccc1Cl)Nc1ccc2c(c1)OCO2 | 0.3 | 0.2 | -3.2
COc1ccc(N2C(=NC(=O)CCC3CCCC3)SC3CS(=O)(=O)CC32)cc1 (stereo not given) | 1.0 | 70.8* | -4.0
CCCSc1nc(N)c2c3c(sc2n1)CN(C)CC3 | 3.5 | 0.5 | 0.9
O=[N+]([O-])c1ccc(/C=N/Nc2ncccc2[N+](=O)[O-])s1 | 1.5 | 0.9 | 13.0
CCC1CCc2sc(C(=O)NCc3ccccn3)cc2C1 (stereo not given) | 1.7 | 21.9* | -3.0
N#Cc1ccccc1S(=O)(=O)N1CCN(c2cnccn2)CC1 | 0.0 | 68.3* | 0.6
CC(C)c1nc(CNC(=O)CCc2nnc(-c3ccsc3)o2)cs1 | 0.3 | 49.4* | 0.5
O=S(=O)(NCCc1cn2ccccc2n1)c1ccc2c(c1)CCCC2 | 0.6 | -0.1 | 57.0*
CCN(CC)C(=O)COc1ccc2oc(C)c(C(=O)OC(C)C)c2c1 | 2.2 | -0.2 | -0.4
Cc1cc2nnc(SCC(=O)NCc3cccs3)n2c(N)n1 | 3.7 | -0.3 | -1.3
COc1cccc(/C=N/Nc2ccc(S(=O)(=O)O)cc2)c1O | -0.9 | -0.3 | 55.5*
O=C(N/N=C(\c1ccccc1)c1ccccn1)c1cccc([N+](=O)[O-])c1 | 2.7 | 130.7* | 0.4
CCN1CCN(C(=O)C2CCN(C(=O)c3cc4sccc4n3CC)CC2)CC1 | -1.3 | 0.3 | 0.4
CC(=O)NC(c1cccc([N+](=O)[O-])c1)c1ccc2cccnc2c1O (stereo not given) | 3.0 | 231.2* | -7.9
Cc1cccc(-c2nc(Nc3ccc(N4CCOCC4)cc3)c3ccccc3n2)c1 | 16.7 | -0.3 | 4.8
O=C(c1ccc2c(c1)N(Cc1ccccc1)C(=O)CS2)N1CCOCC1 | -1.3 | -0.5 | -7.3
COc1cccc(C(NC(C)=O)c2ccc3cccnc3c2O)c1 (stereo not given) | 5.6 | 38.0* | 1.3
SMILES | NTR1 agonist | HIF activator | Platelet DG rel
CCN1CN(CCc2ccccc2)CNC1=S | 0.9 | 269.8* | -1.9
CCc1cc(C(=O)N/N=C/c2ccc(O)cc2O)c2ccccc2n1 | -1.0 | 28.8* | 0.3
COc1cccc(/C=N/NC(=O)CSc2cccc3cccnc23)c1 | 5.1 | 0.3 | -5.4
Cn1ccnc1/C(=N\NC(=O)c1ccccc1)c1cccc([N+](=O)[O-])c1 | -0.8 | -0.6 | -4.5
CC(=O)Nc1nc(-c2ccc3c(c2)CC(C)N3C(=O)C2CC2)c(C)s1 (stereo not given) | -0.8 | 5.4 | -1.5
COc1ccc(C2C(C(=O)NCc3ccco3)c3ccccc3C(=O)N2C)cc1 (stereo not given) | 0.0 | -0.6 | -8.8
O=c1nccc(N/N=C/c2ccccc2O)[nH]1 | 1.9 | 2.1 | 62.5*
O=C(N/N=C(\c1ccccc1)c1cccnc1)c1cccc(F)c1 | 5.0 | 89.4* | -5.2
O=C1c2ccccc2-c2nnc(-c3ccccc3)cc21 | 0.4 | -1.6 | 23.8
CCOc1cccc(Nc2cc3n(c(=O)n2)CCc2cc(OC)c(OC)cc2-3)c1 | -0.4 | 0.2 | -9.5
CC[C@H](C)[C@@H](C(=O)NCCCCCCCCCCC(=O)N1CCN(C(=O)OC(C)(C)C)CC1)n1cc(CCCCCNC(=O)OC(C)(C)C)nn1 | 1.3 | · | ·
CC1CCCCC1NC(=O)COC(=O)c1ccc(S(=O)(=O)NCc2ccco2)cc1 (stereo not given) | 2.2 | -0.2 | 2.4
COc1ccc(/C=N/NC(=O)c2nc(-c3ccccc3)n(-c3ccccc3)n2)c(O)c1 | 1.0 | 19.5* | -0.7
[O-]/[N+](=C/c1ccc(F)cc1)c1ccc(Cl)cc1 | 1.8 | 1.8 | 57.2*
COc1cc2c(cc1OC)-c1cc(Nc3ccc4c(c3)OCCO4)nc(=O)n1CC2 | -0.3 | -1.2 | 50.7*
Cc1cc(C)n(-c2nc(NC(C)(C)C)nc(NC(C)(C)C)n2)n1 | 0.8 | -0.5 | 4.0
Cc1ccc(C(NC(=O)NN2CCN(C)CC2)C(Cl)Cl)cc1F (stereo not given) | 1.4 | -0.7 | 3.7
CC(=O)c1c(N2CCCC2)nc(=S)n(-c2ccccc2)c1C | -0.5 | -0.4 | -5.5
